PubChem BioAssay AID1159580 (chemical genetic matrix, 2015)
Out of some 5,500 compounds screened, about 2,000 (36%) were called active. Not shown: some 18% with an inconclusive outcome. Cut-off read from the data, not from the text of the source: active = normalized growth mostly below about 0.91 (no sharp cut-off); inconclusive = no clear call, values can overlap the other calls; inactive = mostly above about 0.92. Some of the results follow.

Assay: chemical genetic growth profiling, strain panel (AID 1159580);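 note: tested at 20 µM; growth read once vehicle control cultures reached saturation at 30 °C; 1 = growth at the plate median or of vehicle wells; lower values mean less growth of the strain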
Conditions: growth OD

Measured: normalized growth

N#C/C(=C\c1cccc(O)c1)C(=O)O
inactive: S. cerevisiae deletion strains, locus YJR075W, strain HOC1, stronger effect = lower value 0.98 | S. cerevisiae deletion strains, locus YKL009W, strain mrt4, stronger effect = lower value 0.989 | S. cerevisiae deletion strains, locus YKL068W, stronger effect = lower value 0.998 | S. cerevisiae deletion strains, locus YKL085W, strain MDH1 (second series), stronger effect = lower value 0.951 | S. cerevisiae deletion strains, locus YKL085W, strain MDH1, stronger effect = lower value 0.951 | S. cerevisiae deletion strains, locus YKL160W, strain elf1, stronger effect = lower value 0.977 | S. cerevisiae deletion strains, locus YKL190W, strain CNB1, stronger effect = lower value 0.99 | S. cerevisiae deletion strains, locus YKR001C, strain vps1, stronger effect = lower value 1 | S. cerevisiae deletion strains, locus YKR026C, strain gcn3, stronger effect = lower value 1 | S. cerevisiae deletion strains, locus YKR091W, strain srl3, stronger effect = lower value 0.976 | S. cerevisiae deletion strains, locus YLL001W, strain dnm1, stronger effect = lower value 1.03 | S. cerevisiae deletion strains, locus YLL026W, stronger effect = lower value 0.974 | S. cerevisiae deletion strains, locus YLL041C, strain sdh2, stronger effect = lower value 0.984 | S. cerevisiae deletion strains, locus YLR027C, strain aat2, stronger effect = lower value 0.985 | S. cerevisiae deletion strains, locus YLR039C, strain RIC1, stronger effect = lower value 1.01 | S. cerevisiae deletion strains, locus YLR058C, strain SHM2, stronger effect = lower value 0.979 | S. cerevisiae deletion strains, locus YLR102C, strain apc9, stronger effect = lower value 0.988 | S. cerevisiae deletion strains, locus YLR113W, strain HOG1, stronger effect = lower value 0.971 | S. cerevisiae deletion strains, locus YLR221C, strain rsa3, stronger effect = lower value 1.02 | S. cerevisiae deletion strains, locus YLR258W, strain gsy2, stronger effect = lower value 0.977 | S. cerevisiae deletion strains, locus YLR262C, strain YPT6 (second series), stronger effect = lower value 0.974 | S. cerevisiae deletion strains, locus YLR262C, strain YPT6, stronger effect = lower value 0.957 | S. cerevisiae deletion strains, locus YLR268W, strain sec22, stronger effect = lower value 0.987 | S. cerevisiae deletion strains, locus YLR320W, strain mms22, stronger effect = lower value 1.03 | S. cerevisiae deletion strains, locus YLR330W, strain CHS5, stronger effect = lower value 0.989 | S. cerevisiae deletion strains, locus YLR342W, strain FKS1 (second series), stronger effect = lower value 1.09 | S. cerevisiae deletion strains, locus YLR342W, strain FKS1, stronger effect = lower value 0.99 | S. cerevisiae deletion strains, locus YLR357W, strain rsc2, stronger effect = lower value 0.988 | S. cerevisiae deletion strains, locus YLR370C, strain arc18, stronger effect = lower value 0.978 | S. cerevisiae deletion strains, locus YLR371W, strain rom2, stronger effect = lower value 1 | S. cerevisiae deletion strains, locus YLR384C, strain iki3, stronger effect = lower value 0.991 | S. cerevisiae deletion strains, locus YLR418C, strain cdc73, stronger effect = lower value 0.964 | S. cerevisiae deletion strains, locus YML016C, strain PPZ1, stronger effect = lower value 1 | S. cerevisiae deletion strains, locus YML032C, strain rad52, stronger effect = lower value 1.02 | S. cerevisiae deletion strains, locus YML120C, strain ndi1, stronger effect = lower value 0.992 | S. cerevisiae deletion strains, locus YML124C, strain tub3, stronger effect = lower value 1 | S. cerevisiae deletion strains, locus YMR058W, strain fet3, stronger effect = lower value 0.997 | S. cerevisiae deletion strains, locus YMR078C, strain ctf18, stronger effect = lower value 0.996 | S. cerevisiae deletion strains, locus YMR125W, strain sto1, stronger effect = lower value 0.991 | S. cerevisiae deletion strains, locus YMR129W, stronger effect = lower value 0.964 | S. cerevisiae deletion strains, locus YMR205C, strain PFK2, stronger effect = lower value 1.02 | S. cerevisiae deletion strains, locus YMR223W, strain ubp8, stronger effect = lower value 1.05 | S. cerevisiae deletion strains, locus YMR231W, strain pep5, stronger effect = lower value 0.991 | S. cerevisiae deletion strains, locus YMR263W, strain SAP30, stronger effect = lower value 0.979 | S. cerevisiae deletion strains, locus YMR307W, strain GAS1, stronger effect = lower value 1.08 | S. cerevisiae deletion strains, locus YNL067W, strain RPL9B, stronger effect = lower value 0.989 | S. cerevisiae deletion strains, locus YNL071W, strain lat1, stronger effect = lower value 0.997 | S. cerevisiae deletion strains, locus YNL128W, strain TEP1, stronger effect = lower value 0.928 | S. cerevisiae deletion strains, locus YNL153C, strain GIM3, stronger effect = lower value 0.984 | S. cerevisiae deletion strains, locus YNL183C, strain NPR1, stronger effect = lower value 0.915 | S. cerevisiae deletion strains, locus YNL209W, strain ssb2, stronger effect = lower value 1 | S. cerevisiae deletion strains, locus YNL233W, strain BNI4, stronger effect = lower value 1.01 | S. cerevisiae deletion strains, locus YNL248C, strain rpa49, stronger effect = lower value 0.963 | S. cerevisiae deletion strains, locus YNL250W, strain rad50, stronger effect = lower value 0.991 | S. cerevisiae deletion strains, locus YNL271C, strain bni1, stronger effect = lower value 1.01 | S. cerevisiae deletion strains, locus YNL298W, strain CLA4, stronger effect = lower value 1 | S. cerevisiae deletion strains, locus YNL307C, strain MCK1, stronger effect = lower value 1.03 | S. cerevisiae deletion strains, locus YNL322C, strain KRE1 (second series), stronger effect = lower value 0.952 | S. cerevisiae deletion strains, locus YNL322C, strain KRE1, stronger effect = lower value 0.979 | S. cerevisiae deletion strains, locus YNR049C, strain mso1, stronger effect = lower value 0.961 | S. cerevisiae deletion strains, locus YNR052C, strain pop2, stronger effect = lower value 0.995 | S. cerevisiae deletion strains, locus YOL006C, strain TOP1, stronger effect = lower value 0.975 | S. cerevisiae deletion strains, locus YOL012C, strain htz1 1.3 | S. cerevisiae deletion strains, locus YOL147C, strain pex11, stronger effect = lower value 0.994 | S. cerevisiae deletion strains, locus YOR001W, strain rrp6, stronger effect = lower value 1.02 | S. cerevisiae deletion strains, locus YOR061W, strain CKA2, stronger effect = lower value 0.96 | S. cerevisiae deletion strains, locus YOR069W, strain VPS5, stronger effect = lower value 0.997 | S. cerevisiae deletion strains, locus YOR070C, strain gyp1, stronger effect = lower value 0.993 | S. cerevisiae deletion strains, locus YOR080W, strain dia2, stronger effect = lower value 0.984 | S. cerevisiae deletion strains, locus YOR083W, strain WHI5, stronger effect = lower value 0.916 | S. cerevisiae deletion strains, locus YOR106W, strain vam3, stronger effect = lower value 0.924 | S. cerevisiae deletion strains, locus YOR136W, strain idh2, stronger effect = lower value 1.01 | S. cerevisiae deletion strains, locus YOR144C, strain elg1, stronger effect = lower value 0.989 | S. cerevisiae deletion strains, locus YOR184W, strain ser1, stronger effect = lower value 1.06 | S. cerevisiae deletion strains, locus YOR231W, strain MKK1, stronger effect = lower value 0.973 | S. cerevisiae deletion strains, locus YOR265W, strain rbl2, stronger effect = lower value 0.964 | S. cerevisiae deletion strains, locus YOR270C, strain vph1, stronger effect = lower value 0.997 | S. cerevisiae deletion strains, locus YOR290C, strain snf2, stronger effect = lower value 0.967 | S. cerevisiae deletion strains, locus YOR316C, strain cot1, stronger effect = lower value 0.986 | S. cerevisiae deletion strains, locus YPL051W, strain arl3, stronger effect = lower value 0.981 | S. cerevisiae deletion strains, locus YPL055C, strain LGE1, stronger effect = lower value 0.96 | S. cerevisiae deletion strains, locus YPL078C, strain atp4, stronger effect = lower value 0.991 | S. cerevisiae deletion strains, locus YPL106C, strain sse1, stronger effect = lower value 0.961 | S. cerevisiae deletion strains, locus YPL240C, strain hsp82, stronger effect = lower value 0.986 | S. cerevisiae deletion strains, locus YPL241C, strain CIN2, stronger effect = lower value 0.987 | S. cerevisiae deletion strains, locus YPL256C, strain CLN2, stronger effect = lower value 0.977 | S. cerevisiae deletion strains, locus YPR119W, strain clb2, stronger effect = lower value 0.987 | S. cerevisiae deletion strains, locus YPR141C, strain kar3, stronger effect = lower value 0.975 | S. cerevisiae deletion strains, locus YPR163C, strain tif3, stronger effect = lower value 0.998 | S. cerevisiae deletion strains, locus YPR167C, strain met16, stronger effect = lower value 0.981 | S. cerevisiae deletion strains, strain wtn01, stronger effect = lower value 0.98 | S. cerevisiae strains, strain wild type, stronger effect = lower value 1.02
